Laboratory results reported in PubChem BioAssay AID1259417 (TB Discovery Research, Infectious Disease Research Institute, 2018).
Among all 1,100 compounds or so, about 760 (69%) were called active. The rule behind the calls is not given here. So high a share suggests a set chosen from earlier hits. The list shows a part of the results.

Experiment: M. tuberculosis growth inhibition, HTS (AID 1259417);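 note: bacteria grown with compound for 5 days at 37 °C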
Conditions: stronger effect = higher value, concentration not given here
[1] = M. tuberculosis DsRed fluorescence growth inhibition
[2] = M. tuberculosis growth inhibition

| SMILES | inhibition [1] | inhibition [2] [%] |
| --- | --- | --- |
| O=C(Nc1ccc(Cl)cc1C(F)(F)F)c1ccc([N+](=O)[O-])o1 | 60.7% (active) | 58.1 |
| CCCCOc1ccc(C(=O)Nc2nnc(-c3ccco3)o2)cc1 | 44.2% (active) | 26 |
| Cc1ccc(-c2c[n+](CC(=O)Nc3nc(-c4ccc(F)cc4)cs3)c3n2CCC3)cc1 | 15.8% (inactive) | 14.8 |
| COC(=O)CSc1nc(-c2ccccc2)c2c(c1C#N)CCCC2 | -3.83% (inactive) | -16.2 |
| CCOC(=O)COc1ccc(OCc2ccccc2)cc1 | 1.21% (inactive) | -7.23 |
| COc1ccccc1C(=O)Nc1sc2c(c1C(=O)NCc1ccco1)CCC2 | 3.89% (inactive) | -6.54 |
| COC(=O)c1sccc1NC(=O)c1c(F)c(F)c(F)c(F)c1F | 99.1% (active) | 97.7 |
| O=C(NCCN1CCOCC1)c1ccc([N+](=O)[O-])cc1[N+](=O)[O-] | 98.1% (active) | 94.6 |
| COc1ccc(-c2nnc(NC(=O)c3ccc(Cl)s3)o2)cc1 | 75.4% (active) | 80.6 |
| CC(NCC(O)COc1ccccc1C(C)(C)C)c1ccccc1 (configuration not stated) | 61.1% (active) | 48.8 |
| Cc1ccc(-c2csc(Nc3ccc(S(N)(=O)=O)cc3)n2)cc1 | 33.4% (active) | 44.5 |
| Cc1nc2ccc(C(=O)OCc3cccc(F)c3)cc2nc1C | 19.1% (active) | 60.3 |
| COc1ccc(Cl)c2sc(N(CCCn3ccnc3)C(=O)c3cccs3)nc12 | 59.9% (active) | 61.3 |
| COc1cccc(OC)c1C(=O)Nc1ccc(Cl)c(-c2nc3ccccc3s2)c1 | 72.8% (active) | 62.9 |
| O=C(Nc1nnc(-c2ccc3c(c2)CCCC3)o1)c1ccccc1F | 49% (active) | 79.6 |
| Clc1cc(Br)ccc1OCCCCn1ccnc1 | 99.4% (active) | 99.4 |
| Cc1ccccc1C(=O)Nc1nnc(-c2ccc(Cl)cc2)o1 | 83.5% (active) | 90.7 |
| Cc1cc(C)n(C(=O)c2ccc([N+](=O)[O-])cc2[N+](=O)[O-])n1 | 0.918% (inactive) | -7.93 |
| CCOC(=O)CNC(=O)CSc1nc(-c2cccc(C)c2)ns1 | 56.7% (active) | 71.3 |
| CC1(C)CC(=O)C2=C(C1)OC(N)=C([N+](=O)[O-])C2c1ccc(C#N)s1 (configuration not stated) | 10.4% (active) | 32.4 |
| COc1ccc2[nH]cc(CCNC(=S)Nc3ccc(Nc4ccccc4)cc3)c2c1 | -2.93% (inactive) | -13.6 |

| SMILES | inhibition [1] | inhibition [2] [%] |
| --- | --- | --- |
| CCOc1ccc(Nc2nc(NCc3ccco3)c3ccccc3n2)cc1 | 65.7% (active) | 78.4 |
| COC(=O)c1ccc(COC(=O)c2ccccc2Cl)cc1 | 0.593% (inactive) | 15.3 |
| Cn1c(Sc2cnn(-c3ccccc3)c(=O)c2Br)nnc1-c1ccccc1 | 49.6% (active) | 70.7 |
| Cc1cc(C)n(-c2nc(NC(C)C)nc(NC(C)C)n2)n1 | 43.1% (active) | 41.4 |
| CCOC(=O)CSc1cc(C)nc2ccc(C)cc12 | 96.8% (active) | 99.3 |
| CCOC(=O)c1sc(NC(=O)NC2CCCCC2)cc1C | 100% (active) | 96.2 |
| CC1Cc2cc(-c3nn(-c4ccccc4)cc3C=C3SC(=S)NC3=O)ccc2O1 (configuration not stated) | 27% (active) | 38.2 |
| CC(=O)Oc1cccc2ccc(C=Cc3ccc(F)cc3)nc12 | 86.6% (active) | 89.9 |
| Cc1cccc2sc(N(CCCn3ccnc3)C(=O)c3ccco3)nc12 | 98.6% (active) | 99.8 |
| CCn1cc(C(=O)O)c(=O)c2cc(F)c(N3CCNCC3)cc21 | 96.6% (active) | 97 |
| Cc1ccc2sc(NNC(=O)C3COc4ccccc4O3)nc2c1C (configuration not stated) | -2.21% (inactive) | -8.62 |
| CC(C)(C)c1cnc(NC(=O)c2ccccc2O)s1 | 71.4% (active) | 28.1 |
| Cc1ccccc1C(=O)Nc1nnc(-c2ccc(F)cc2)o1 | 75.4% (active) | 84.5 |
| Cc1ccc(-c2nnc3sc(Cc4ccccc4)nn23)cc1 | 100% (active) | 99.4 |
| CCC(C)c1ccc(O)c(NC(=S)NC(=O)c2ccc(-c3ccc(Cl)cc3)o2)c1 (configuration not stated) | 74.3% (active) | 78.2 |
| O=C(CSc1nnc(Cc2ccccc2)o1)Nc1nccs1 | 1.22% (inactive) | -3.79 |
| CCC(C(=O)Nc1ccc(CC(=O)OC)cc1)c1ccccc1 (configuration not stated) | 70.5% (active) | 93.3 |
| N=c1sc(/C=C2\C=Nc3ccccc32)c(O)n1-c1nccs1 | 97.2% (active) | 94.9 |
| O=C(Nc1ccc(N2CCN(Cc3ccccc3F)CC2)cc1)c1ccc([N+](=O)[O-])o1 | 100% (active) | 99.7 |
| CCC(=O)Oc1cccc2ccc(C=Cc3ccccc3F)nc12 | 92.1% (active) | 87.6 |
| Cc1cccc(C(=O)Nc2nnc(C3=COCCO3)o2)c1 | 8.04% (inactive) | 3.45 |

| SMILES | inhibition [1] | inhibition [2] [%] |
| --- | --- | --- |
| C=CCc1cc(Cl)ccc1OCCCCn1ccnc1 | 100% (active) | 100 |
| Cc1nn(Cc2ccccc2Cl)c2sc(C(=O)NCc3ccc4c(c3)OCO4)cc12 | -3.53% (inactive) | -15.9 |
| Clc1ccc(OCCCNCc2ccccc2)c2ccccc12 | -2.3% (inactive) | -30 |
| CC(C(=O)Oc1cccc2cccnc12)N1C(=O)C2C3C=CC(C4CC34)C2C1=O (configuration not stated) | 100% (active) | 101 |
| O=[n+]1c2ccccc2n([O-])c2ccccc21 | 98.3% (active) | 98.8 |
| CCOC(=O)CSc1nc2c(c(-c3ccc(C)o3)c1C#N)CCCC2 | 21.7% (inactive) | 28.1 |
| CCc1nnc(NC(=O)c2cc3ccccc3oc2=O)s1 | 1% (active) | 47 |
| Cc1ccc(Nc2ccccc2N)cc1 | 99.5% (active) | 99.1 |
| O=C(CC(SCc1ccco1)c1cccc([N+](=O)[O-])c1)c1ccco1 (configuration not stated) | 96.9% (active) | 97.7 |
| CC1=NN(C(=S)Cc2ccccc2)C(C)(O)C1 (configuration not stated) | 5.87% (inactive) | 14.6 |
| CCn1c(COc2cccc3ccccc23)nnc1SCC(=O)OC1CCCCC1 | 42.4% (active) | 80.7 |
| Cc1coc2c1C(=O)C(=O)c1c-2ccc2c1CCCC2(C)C | 96.6% (active) | 98.4 |
| Cc1cccc(C(=O)N2N=C(c3ccc(Br)cc3)CC2(O)C(F)(F)F)c1 (configuration not stated) | 12.2% (active) | 41 |
| CCCc1cc2c(=O)c(-c3ccc4c(c3)OCCCO4)coc2cc1OCC(=O)OCC | 62.8% (active) | 59.1 |
| COC(=O)COc1ccc(CSCC(=O)Nc2ccc3ccccc3c2)cc1 | 33.1% (active) | 58.5 |
| O=C(Nc1nnc(-c2cc(Cl)ccc2Cl)o1)c1ccc(Br)s1 | 96.9% (active) | 95.6 |
| CCn1ccnc1CN(C)Cc1cn(-c2cccc(C)c2)nc1-c1cccc(F)c1 | 18.2% (inactive) | 15.5 |
| O=C(CC(O)(C(F)(F)F)C(F)(F)F)Nc1ccc(Cl)c(Cl)c1 | 100% (active) | 101 |
| Oc1cccc2ccc(C=Cc3cccc(F)c3)nc12 | 98.8% (active) | 99.7 |
